# Screening results from PubChem BioAssay.
# EWS-Fli block: EWS/Fli-driven NR0B1 reporter inhibitors, primary screen, A673 cells, NR0B1 luciferase, luminescence, MLPCN library; viability-normalised; inhibition, % at 12.6 µM; actives 0.67% (n = 350,000); AID 651661, 2012;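 active = mean inhibition of at least 50% after viability correction, with every replicate also passing that limit; inconclusive = mean reaches 50% but only one of two replicates passes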;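 note: firefly luciferase signal divided by Alamar Blue viability fluorescence both relative to DMSO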
# CF NFkB inh: inhibitors of PAF-induced NF-kB signaling, primary screen, cell-based, GFP fluorescence, uHTS; KKLEB NF-kB-GFP reporter, GFP fluorescence overnight; inhibition, % at 5 µM; actives 0.86% (n = 360,000); AID 588850, 2011;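 active = at least 50% inhibition at 5 µM, scaled per plate between neutral and stimulator controls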;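 note: PAF is a Pseudomonas aeruginosa culture filtrate used as stimulus; plate controls were PAF-stimulated DMSO wells for no effect and unstimulated DMSO wells for full effect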
# Shn3 inh set2: reduction of Shn3 3'UTR firefly luciferase signal, primary screen, Schnurri-3 inhibitor project, cell-based, Clone20 osteoblasts, set 2; Clone20 osteoblast Shn3 3'UTR firefly luciferase, 24 h; inhibition, % at 12.5 µM; actives 0.52% (n = 360,000); AID 588674, 2011;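 active = mean inhibition of at least 75% with every replicate also reaching 75%; inconclusive = mean inhibition at least 75% but some replicate below; inactive = mean inhibition below 75%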;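 note: 0% = median of neutral control wells and 100% = pilot-screen positive control compound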
# PAX8 inh HTS: inhibitors of PAX8-driven TPO luciferase reporter, primary screen, RMG-I cells, single concentration; actives 1.2% (n = 360,000); SteadyGlo, 24 h; inhibition, % at 12.6 µM;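 active = mean replicate inhibition at least 60% with every replicate also reaching 60%; inconclusive = only one of the two criteria is met; inactive = mean below 60% and not all replicates reaching 60%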;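 note: luciferase light reporting Pax8 driven TPO promoter activity; plate controls were median of neutral control wells for no effect and mitoxantrone controls for full effect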
# KKLEB cytotox: cytotoxicity in KKLEB CF airway cells, primary screen, cytotoxicity control for CF NF-kB inhibitor project, cell-based, uHTS, fluorescence assay plates. activity change (cytotoxicity), % at 5 µM. actives 0.36% (n = 360,000). AID 602141, 2011. KKLEB CF airway cells viability, ATPlite luminescence, overnight; stronger effect = lower value; cells stimulated with P. aeruginosa culture filtrate;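 active = corrected activity change at or below -50% at 5 µM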
# LGR2 antag: inhibitors of bursicon-induced LGR2 CRE-luciferase signal, primary screen, cell-based, HEK293, CRE-luciferase reporter, bursicon stimulation. AID 720647, 2013. actives 0.35% (n = 380,000). inhibition, % at 9.99 µM. bursicon-stimulated, 4 h. Drosophila bursicon receptor LGR2 (rickets);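 active = drop in luminescence signal, shown as inhibition above about 50% in the replicate tests, limit read from the data, passing the limit was not always enough; inconclusive = probably only some replicates passing the limit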;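 note: agonist challenge used bursicon conditioned medium at about half maximal strength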
# Starred values were filed as active, the others as inactive; ? = inconclusive; / = no result given. Only some compounds are listed: those with a hit (about 2% of all), similar ones and a draw of the others.
SMILES,EWS-Fli block,CF NFkB inh,Shn3 inh set2,PAX8 inh HTS,KKLEB cytotox,LGR2 antag
CN(C)S(=O)(=O)c1cccc(NC(=S)Nc2cccc3cnccc23)c1,-24.1,73.1*,76.4,-26.9,-3.5,19.0
CN1c2ccc(-c3cccc(F)c3)cc2[C@@H]2[C@@H](CCN2C(=O)C2CCC2)[C@@H]1CO,-14.2,/,/,/,/,1.1
COc1ccc(CCNC(=O)c2cc(C(=O)c3cc(C)ccc3O)cn(CCc3ccc(OC)cc3)c2=O)cc1,/,-24.8,10.2,/,20.7,-3.0
C[C@@H]1CN([C@H](C)CO)S(=O)(=O)c2ccc(C3=CCCCC3)cc2O[C@@H]1CN(C)C(=O)C1CCCCC1,11.2,/,/,/,/,18.3
COC(=O)C[C@H]1CC[C@H]2[C@@H](COc3ccc(NC(=O)c4ccc(F)c(F)c4)cc3C(=O)N2C)O1,-1.2,/,/,-3.7,/,19.2
COc1ccc(NC(=O)Nc2ccc3c(c2)CC(=O)N([C@@H](C)CO)C[C@@H](C)[C@@H](CN(C)Cc2ccc(Oc4ccccc4)cc2)O3)cc1,23.8,/,/,98.2*,/,-18.4
NC(=O)c1oc2ccccc2c1NC(=O)c1ccc(F)cc1,-5.5,-46.6,4.8,19.7,3.3,-15.7
COc1cccc(S(=O)(=O)Nc2ccc3c(c2)C(=O)N(C)C[C@H](OC)[C@@H](C)CN(Cc2ccccc2F)[C@@H](C)CO3)c1,5.6,/,/,65.0*,/,10.1
CN(CCC#N)c1ccc(C=C(C#N)c2ccc(Br)cc2)cc1,-40.0,-23.6,-31.5,-91.9,1.9,-3.8
C[C@H](CO)N1C[C@H](C)[C@H](CN(C)S(=O)(=O)c2cn(C)cn2)Oc2ncc(/C=C/c3ccccc3)cc2C1=O,-5.7,/,/,16.2,/,6.6
CO[C@H]1CN(C)C(=O)c2cc(NC(C)=O)ccc2OC[C@H](C)N(Cc2ccccc2F)C[C@H]1C,0.3,/,/,/,/,9.6
CC1(C)N=C(N)N=C(N)N1c1ccc(Oc2ccc(Cl)cc2)c(Cl)c1,47.6,-21.8,45.7,60.3*,-0.5,14.1
COc1ccc(C)cc1N1C(=N)/C(=C2/Nc3ccccc3S2)C(c2ccccc2)C1=O (centres undefined),66.2*,-6.3,52.7,13.3,-0.3,/
c1ccc2c(C3=NNC(=NC4CC4)SC3)c[nH]c2c1,/,-9.5,10.1,-21.9,11.8,58.3*
CO[C@@H]1CN(C)C(=O)c2ccc(NC(=O)Nc3ccccc3F)cc2OC[C@@H](C)N(Cc2ccccc2F)C[C@H]1C,-4.4,/,/,70.7*,/,-0.8
O=C1C=C(c2ccccc2)C[C@H](c2cccs2)[C@H]1n1nnc([N+](=O)[O-])n1,/,45.1,34.8,76.0*,-0.7,21.1
CN1C[C@@H]2[C@@H]3C(=O)N(Cc4ccccc4)C(=O)[C@@H]3[C@](Cc3ccccc3)(C1=O)N2C(=O)c1ccc(C(C)(C)C)cc1,21.1,32.0,50.3,99.5*,-10.4,16.5
Cc1nc2cc(-c3ccc(Cl)cc3)nn2c(C)c1CCC(=O)NCc1ccco1,56.9*,-8.0,59.1,-15.1,-3.7,-31.0
C[C@@H]1CN([C@H](C)CO)C(=O)c2cc(NS(=O)(=O)c3ccc(F)cc3)ccc2O[C@@H](C)CCCCO[C@H]1CN(C)S(=O)(=O)c1ccc(Cl)cc1,7.8,/,/,98.4*,/,-15.3
CCOC(=O)CS(=O)(=O)c1nc(-c2ccc(F)cc2)cc(C(F)(F)F)n1,/,85.0*,96.7*,/,-43.9,/
O=C([C@@H]1[C@@H](CO)[C@@H]2Cn3c(cccc3=O)[C@H]1N2CCC(F)(F)F)N1CCCCC1,0.1,/,/,-8.4,/,-15.7
COc1ccc(-c2cc(-c3ccc(C)cc3)nc(SCc3nnc(-c4ccccc4)o3)c2C#N)cc1OC,/,45.9,14.0,-12.7,-70.3*,-7.7
Cc1ccc(C(=O)Nc2ccc3c(c2)OCCO3)c(Cl)c1,63.3*,-1.4,8.7,52.4,-49.1,82.4*
Cc1ccc(C(=O)/C=C/c2ccc(-c3ccc(C)cc3)o2)cc1,/,1.8,92.5*,8.7,-0.5,-5.0
O=C(NC1CC1)c1ccc(-c2nc3ccccc3s2)s1,/,-13.0,76.0,/,-66.3*,/
SMILES,EWS-Fli block,CF NFkB inh,Shn3 inh set2,PAX8 inh HTS,KKLEB cytotox,LGR2 antag
O=C(C[C@@H]1C[C@@H]2c3cc(NS(=O)(=O)c4ccc(F)cc4)ccc3O[C@@H]2[C@@H](CO)O1)NCc1cccc(F)c1,1.2,/,/,10.3,/,-3.2
CCN1CCN(Cc2ccc(NC(=O)c3cc(NC(=O)c4cnnc5ccccc45)cc(OC)c3)cc2C(F)(F)F)CC1,11.0,33.5,15.5,2.1,-11.7,-2.3
COC(=O)c1cn(NC(=O)c2cc([N+](=O)[O-])ccc2F)c(=O)c2ccccc12,0.5,42.9,93.6*,42.4,-25.6,17.4
Cc1cccc(Nc2ncnc(N)c2[N+](=O)[O-])n1,-12.7,28.8,7.9,-10.4,13.9,17.3
C[C@@H]1CN([C@@H](C)CO)C(=O)Cc2cc(NC(=O)c3ccncc3)ccc2O[C@H]1CN(C)C(=O)Nc1ccc(C(F)(F)F)cc1,-4.1,/,/,14.2,/,-33.9
O=C(CSc1nc2ccccc2s1)NCCOc1ccccc1,-32.4,4.1,-6.8,92.8*,-0.7,/
Cc1cc(C2CCCCC2)n(O)c(=O)c1,31.4,19.6,60.8,73.3*,-16.2,5.9
Cc1nn(-c2ccccc2Cl)c(Cl)c1/C=N/Nc1nc2ccccc2s1,/,-8.7,83.0,2.1,1.4,72.0*
CO[C@H](CN(C)Cc1cc(F)ccc1F)[C@H](C)CN([C@H](C)CO)S(=O)(=O)c1ccc(F)cc1,-0.8,/,/,-12.2,/,11.1
CCNC(=O)[C@H]1[C@H](CO)[C@H]2Cn3c(ccc(C4=CCCCC4)c3=O)[C@@H]1N2Cc1ccncc1,-12.5,/,/,-27.6,/,3.0
Cc1ccc(/C=C/c2onc(C)c2S(=O)(=O)N2CCC(C(=O)N3CCN(C)CC3)CC2)cc1,/,0.2,19.6,-1.9,-9.1,11.5
CC(C)NC(=O)Nc1ccc2c(c1)C(=O)N([C@@H](C)CO)C[C@@H](C)[C@H](CN(C)Cc1ccncc1)OCCCC[C@@H](C)O2,/,/,/,-7.5,/,0.6
CN(C)c1ccc(CNC(=O)C2(C)Cc3c(-c4ccc5c(c4)OCO5)ccnc3O2)cc1 (centres undefined),58.7*,26.5,3.4,26.4,-15.7,3.8
